This note sets out measurements from a collection of fitness landscapes (doi:10.1126/science.1257360).

Whole data set: some 140,000 sequences, median “enrichment ratio after two sorts for PhoP signalling” near 0, cut for the highest 2% near 11. For the sample, the highest values were picked, then their nearest neighbours and some sequences at random.

To fix the notation:
B1: PhoQ; a variant is named by its letters at X, in order, P23837 (parent)
chain: MKKLLRLFFPLSLRVRFLLATAAVVLVLSLAYGMVALIGYSVSFDKTTFRLLRGESNLFYTLAKWENNKLHVELPENIDKQSPTMTLIYDENGQLLWAQRDVPWLMKMIQPDWLKSNGFHEIEADVNDTSLLLSGDHSIQQQLQEVREDDDDAEMTHSVAVNVYPATSRMPKLTIVVVDTIPVELKSSYMVWSWFIYVLSANLLLVIPLLWVAAWWSLRPIEALAKEVRELEEHNRELLNPATTRELTSLVRNLNRLLKSERERYDKYRTTLTDLTHSLKTPLXXLQXXLRSLRSEKMSVSDAEPVMLEQISRISQQIGYYLHRASMRGGTLLSRELHPVAPLLDNLTSALNKVYQRKGVNISLDISPEISFVGEQNDFVEVMGNVLDNACKYCLEFVEISARQTDEHLYIVVEDDGPGIPLSKREVIFDRGQRVDTLRPGQGVGLAVAREITEQYEGKIVAGESMLGGARMEVIFGRQHSAPKDE

Variants of B1 are the subject of the test. As to the kind of experiment: enrichment ratio after two sorts for PhoP signalling (ratio (wild type AVST 3.29)); higher = more functional. The note with it: with PhoP (E. coli).
Take EQPV: the enrichment ratio was at most 0.25.

As for NEVC, the enrichment ratio is at most 0.25.

Regarding SNLL, the enrichment ratio was 18.5.

Take ANLL: the enrichment ratio amounted to 13.4.

Take TGLL: the enrichment ratio is 12.6.

GEEL: the enrichment ratio was at most 0.25.

Take GELL: the enrichment ratio was 12.9.

For the variant NGLL, the enrichment ratio worked out at 3.87.

Regarding CFLL, the enrichment ratio is at most 0.25.

Consider ALLL, for which the enrichment ratio worked out at 8.77.

Take SPLL: the enrichment ratio is at most 0.25.

For the variant SRLL, the enrichment ratio worked out at 10.3.

GEGL: the enrichment ratio is at most 0.25.

APLL: the enrichment ratio was at most 0.25.

As for FYWW, the enrichment ratio was at most 0.25.

Turning to TYKE, the enrichment ratio is at most 0.25.

In the case of SNRC, the enrichment ratio is at most 0.25.

As for GTRN, the enrichment ratio was at most 0.25.

Consider HRVR, for which the enrichment ratio was at most 0.25.

Take LSWW: the enrichment ratio was at most 0.25.

Regarding ACNW, the enrichment ratio was at most 0.25.

Turning to QYTV, the enrichment ratio is at most 0.25.

Take PYEY: the enrichment ratio was at most 0.25.

For MGMC, the enrichment ratio stood at 5.27.

As for FGNL, the enrichment ratio is at most 0.25.

For the variant TILL, the enrichment ratio came out at 0.421.

Turning to TDLL, the enrichment ratio turned out to be 11.8.

Turning to FGLL, the enrichment ratio worked out at 12.6.

Turning to KDLL, the enrichment ratio is at most 0.25.

As to THLL, the enrichment ratio is 14.

Consider NHLL, for which the enrichment ratio is at most 0.25.

Turning to QGLL, the enrichment ratio was 10.4.

Take YHLL: the enrichment ratio is at most 0.25.

For the variant FDLL, the enrichment ratio is at most 0.25.

As to SGLL, the enrichment ratio was 19.8.

Take IMDM: the enrichment ratio is at most 0.25.

Take IQAN: the enrichment ratio was at most 0.25.

As for PYDA, the enrichment ratio is at most 0.25.

For the variant PKEG, the enrichment ratio was at most 0.25.

In the case of VQIN, the enrichment ratio is at most 0.25.

Regarding QPDT, the enrichment ratio is at most 0.25.

Consider LCFE, for which the enrichment ratio is at most 0.25.

On to CCPF, for which the enrichment ratio was at most 0.25.

For the variant HHCS, the enrichment ratio is at most 0.25.

Take TTLL: the enrichment ratio stood at 17.7.

For the variant SELL, the enrichment ratio worked out at 16.3.

As to QELL, the enrichment ratio was at most 0.25.

For SMLS, the enrichment ratio came out at 6.78.

In the case of SMLA, the enrichment ratio came to 6.54.

Consider ITLL, for which the enrichment ratio turned out to be 7.22.

In the case of CTLL, the enrichment ratio came out at 0.613.

As for MVLL, the enrichment ratio is 7.33.

Take SMLL: the enrichment ratio was determined as 11.2.

Consider GLLL, for which the enrichment ratio came to 11.7.

As for GLLA, the enrichment ratio was at most 0.25.

Turning to HWCD, the enrichment ratio worked out at 2.96.

In the case of RPRI, the enrichment ratio is at most 0.25.

As for VRDD, the enrichment ratio is at most 0.25.

Take KIGV: the enrichment ratio was at most 0.25.

On to THDR, for which the enrichment ratio is at most 0.25.

For AYVL, the enrichment ratio was at most 0.25.

For the variant MAPF, the enrichment ratio is at most 0.25.

As to SDCN, the enrichment ratio was 4.78.

WMRH: the enrichment ratio is at most 0.25.

DNPC: the enrichment ratio was at most 0.25.

RGLL: the enrichment ratio was at most 0.25.

As to DPLL, the enrichment ratio is at most 0.25.

Consider GGLL, for which the enrichment ratio was found to be 12.7.

GYLL: the enrichment ratio is at most 0.25.

For the variant MCLL, the enrichment ratio came to 8.32.

Turning to MNLL, the enrichment ratio was 12.4.

Turning to KYLL, the enrichment ratio was at most 0.25.

With TNLL, the enrichment ratio is 4.87.

Consider AGLL, for which the enrichment ratio was 14.6.

Turning to SQLL, the enrichment ratio amounted to 12.5.

Take QKGI: the enrichment ratio was at most 0.25.

Regarding VHAG, the enrichment ratio is at most 0.25.

IAYV: the enrichment ratio is at most 0.25.

For FDHC, the enrichment ratio is at most 0.25.

With EIDC, the enrichment ratio was at most 0.25.

In the case of SSGH, the enrichment ratio stood at 7.6.

For QDTV, the enrichment ratio was at most 0.25.

Regarding ILKM, the enrichment ratio was at most 0.25.

For the variant SFLL, the enrichment ratio came out at 3.56.

As to VYLL, the enrichment ratio is at most 0.25.

Take SALL: the enrichment ratio turned out to be 18.6.

VTLA: the enrichment ratio was determined as 5.19.

As for MGRL, the enrichment ratio is at most 0.25.

Take STLL: the enrichment ratio was determined as 16.4.

Regarding IILL, the enrichment ratio was determined as 1.2.

KQLL: the enrichment ratio was at most 0.25.

As to SLLL, the enrichment ratio stood at 5.02.

Regarding MGLL, the enrichment ratio came out at 14.3.

In the case of MGGL, the enrichment ratio worked out at 4.99.

Turning to VTLL, the enrichment ratio turned out to be 17.8.

For the variant PQRH, the enrichment ratio is at most 0.25.

Regarding LTHP, the enrichment ratio is at most 0.25.

As to TKSQ, the enrichment ratio amounted to 2.92.

As for HTAI, the enrichment ratio was at most 0.25.

As for KTTI, the enrichment ratio is at most 0.25.

Regarding LGSF, the enrichment ratio was at most 0.25.

Turning to YVWK, the enrichment ratio is at most 0.25.

Take IDNN: the enrichment ratio was at most 0.25.

As for TPLL, the enrichment ratio was at most 0.25.

ATLL: the enrichment ratio came out at 20.5.

Turning to FTLL, the enrichment ratio was 11.6.

Consider EQLL, for which the enrichment ratio is at most 0.25.

Take AHLL: the enrichment ratio is 9.28.

With YTLL, the enrichment ratio was 9.09.

Consider YYLL, for which the enrichment ratio was at most 0.25.

On to TQLL, for which the enrichment ratio worked out at 18.9.

For the variant GSLL, the enrichment ratio came to 14.1.

For the variant GSRL, the enrichment ratio is at most 0.25.

On to ADLL, for which the enrichment ratio came to 9.99.

For IQLL, the enrichment ratio came to 0.329.

VRSK: the enrichment ratio was at most 0.25.

LRNP: the enrichment ratio is at most 0.25.

Take AMGN: the enrichment ratio was 1.38.

With QRDR, the enrichment ratio is at most 0.25.

Take FIYI: the enrichment ratio is at most 0.25.

On to ITNW, for which the enrichment ratio is at most 0.25.

For WLSG, the enrichment ratio is at most 0.25.

FDMD: the enrichment ratio is at most 0.25.

For the variant MVGW, the enrichment ratio was at most 0.25.

Consider DRLW, for which the enrichment ratio was at most 0.25.

On to KCLL, for which the enrichment ratio is at most 0.25.

Regarding GICL, the enrichment ratio is 9.48.

Consider NPLL, for which the enrichment ratio was at most 0.25.

On to LTLL, for which the enrichment ratio is 3.06.

For GILL, the enrichment ratio is 18.2.

Take WILL: the enrichment ratio was at most 0.25.

GNLL: the enrichment ratio was found to be 15.3.

Turning to QCLL, the enrichment ratio turned out to be 2.35.

With GTLL, the enrichment ratio came to 12.4.

Turning to GCLL, the enrichment ratio is 18.3.

Turning to LNLL, the enrichment ratio was at most 0.25.

In the case of NILL, the enrichment ratio is 0.938.

Turning to TKDY, the enrichment ratio was at most 0.25.

For KPVK, the enrichment ratio was at most 0.25.

As for ICMI, the enrichment ratio was at most 0.25.

With SFHP, the enrichment ratio was at most 0.25.

Take YHHD: the enrichment ratio is at most 0.25.

With AQVH, the enrichment ratio was determined as 7.73.

Take GEFP: the enrichment ratio was at most 0.25.

On to VRNY, for which the enrichment ratio is at most 0.25.

HILL: the enrichment ratio was at most 0.25.

With GALL, the enrichment ratio is 13.8.

Consider GIAL, for which the enrichment ratio was 13.

For the variant SKLL, the enrichment ratio was found to be 14.

Turning to YALL, the enrichment ratio stood at 10.6.

In the case of GAAL, the enrichment ratio was at most 0.25.

For GNAL, the enrichment ratio stood at 7.59.

In the case of SKLT, the enrichment ratio was 4.23.
